The subject of one assay is Staphylococcus aureus. The note with it: Concentration 32 ug.mL-1;; ASSAY_TEST Inhibition of Bacterial Growth; detection method Absorption (OD600); MEDIA CAMHB; plate type 384well; NBS; CORNING #3640; time 18 hr.
The next assay has as its system Escherichia coli. The note with it: Concentration 32 ug.mL-1;; ASSAY_TEST Inhibition of Bacterial Growth; detection method Absorption (OD600); MEDIA CAMHB; plate type 384well; NBS; CORNING #3640; time 18 hr.

Results with a measured potency or affinity are listed apart.

Regarding `COc1ccc(OC)c(NC(=O)Cn2nc3c4c5c(sc4ncn3c2=O)CCCC5)c1`, the Inhibition with Staphylococcus aureus is recorded as 3.15%; with Escherichia coli it was -1.54%.
For the compound `O=C(Cn1nc2c(N3CCOCC3)nccn2c1=O)Nc1cc(C(F)(F)F)ccc1Cl`, the Inhibition in the assay on Staphylococcus aureus is listed as 6.98%; in the assay on Escherichia coli, 4.52%.
For `Cc1c(Cl)cccc1-n1ccn2c(=O)n(Cc3cccc(Cl)c3)nc2c1=O`, the Inhibition in the assay on Staphylococcus aureus was 7.64%; in the assay on Escherichia coli it was -4.76%.
On to `COc1ccc(N(Cc2cccc(Cl)c2)S(=O)(=O)c2ccc3nncn3c2)cc1`, for which the Inhibition is given as -10.84% in the assay with Staphylococcus aureus and -8.34% in the assay on Escherichia coli.
For `COc1cc(NC(=O)CSc2nnc3c(=O)n(-c4cccc(OC)c4)ccn23)cc(OC)c1`, the Inhibition in the assay on Staphylococcus aureus was 2.57%; in the assay with Escherichia coli, -9.3%.
The like results for `COc1ccc(CNC(=O)CCc2nnc3c(N4CCCCC4)nc4ccccc4n23)cc1OC` were, in that order, 16.6% and 2.89%.
Take `Cc1ccc(-c2cc3c4nn(CC(=O)Nc5cccc(Br)c5)c(=O)n4ccn3n2)cc1`: the figures for the Inhibition with Staphylococcus aureus and in the assay with Escherichia coli were 8.15% and 0.32%, respectively.
On to `Cc1ccc(-c2ccc3nn(Cc4cc(F)cc(F)c4)c(=O)n3n2)cc1C`, for which the Inhibition amounted to 13.44% in the assay with Staphylococcus aureus and 1.52% in the assay with Escherichia coli.
`COC(=O)c1ccc(CN(c2cccc(C)c2)S(=O)(=O)c2cccn3c(C)nnc23)o1`: the Inhibition is reported as 5.77% with Staphylococcus aureus and -6.24% with Escherichia coli.
Regarding `Cc1ccc(-c2ccc3nn(CC(=O)Nc4ccccc4)c(=O)n3n2)cc1C`, the Inhibition in the assay on Staphylococcus aureus was 3.99%; in the assay on Escherichia coli it was -8.76%.
In the case of `CCOc1ccccc1CNC(=O)CCc1nnc2ccc(-c3ccc(C)cc3)nn12`, the Inhibition with Staphylococcus aureus is reported as 9.96%; in the assay on Escherichia coli, -0.64%.
For `O=C(Cn1nc2c(N3CCSCC3)nc3ccccc3n2c1=O)Nc1ccc(Br)cc1`, the Inhibition in the assay with Staphylococcus aureus is reported as -2.29%; in the assay on Escherichia coli, -4.32%.
For `O=C(Cn1nc2ccc(-c3ccccc3)nn2c1=O)N1CCN(c2ccc(F)cc2)CC1`, the Inhibition was 10.02% in the assay with Staphylococcus aureus and -0.36% in the assay with Escherichia coli.
Take `COc1ccccc1-n1ccn2c(SCC(=O)N3CCN(c4ccccc4F)CC3)nnc2c1=O`: the Inhibition with Staphylococcus aureus is given as 13.15%; in the assay on Escherichia coli it was -2.51%.
For `CSc1cccc(NC(=O)Cn2nc3c(Sc4cccc(F)c4)nccn3c2=O)c1`, the Inhibition with Staphylococcus aureus is 2.75%; in the assay on Escherichia coli, -0.46%.
For the compound `Cc1ccc(NC(=O)Cn2nc3ccc(SCc4ccc(Cl)cc4)nn3c2=O)cc1C`, the Inhibition is recorded as 4.09% in the assay on Staphylococcus aureus and -6.92% in the assay with Escherichia coli.
With `COc1cccc(CN(c2ccc(C)c(F)c2)S(=O)(=O)c2ccc3nncn3c2)c1`, the Inhibition with Staphylococcus aureus is on record as -7.58%; with Escherichia coli, -16.33%.
As to `COc1ccccc1-n1ccn2c(SCc3cccc(Cl)c3)nnc2c1=O`, the Inhibition with Staphylococcus aureus is listed as -2.16%; with Escherichia coli it was -0.92%.
Take `CC(C)c1ccc(N(Cc2cccc(Cl)c2)S(=O)(=O)c2cccn3cnnc23)cc1`: the Inhibition is -3.13% in the assay on Staphylococcus aureus and -8.14% with Escherichia coli.
Take `CCOc1ccc(-n2ccn3c(SCC(=O)Nc4ccc(C)c(C)c4)nnc3c2=O)cc1`: the Inhibition in the assay on Staphylococcus aureus is -4.99%; in the assay on Escherichia coli it was -21.19%.
With `O=S(=O)(c1ccc2nncn2c1)N(Cc1cccc(Cl)c1)c1ccccc1`, the values for the Inhibition with Staphylococcus aureus and in the assay on Escherichia coli were 11.21% and -3.7%, respectively.
For `Cc1cccc(NC(=O)Cn2nc3ccc(-c4ccc(Cl)cc4)nn3c2=O)c1`, the Inhibition is 7.34% with Staphylococcus aureus and -1.37% in the assay with Escherichia coli.
As for `COc1ccc(N(Cc2cccc(C)c2)S(=O)(=O)c2ccc3nncn3c2)cc1`, the Inhibition in the assay on Staphylococcus aureus is listed as -29.14%; in the assay on Escherichia coli, -12.64%.
Consider `COc1cccc(-n2ccn3c(SCC(=O)NC(C)C)nnc3c2=O)c1`, for which the values for the Inhibition in the assay with Staphylococcus aureus and in the assay with Escherichia coli were 11% and -7.26%, respectively.
In the case of `O=c1c2sccc2n2c(=O)n(Cc3cccc(Cl)c3)nc2n1CCc1ccccc1`, the Inhibition is given as 10.13% with Staphylococcus aureus and 1.01% in the assay on Escherichia coli.
`CCc1ccc(Cn2c(=O)c3sccc3n3c(SCc4cccc(C(F)(F)F)c4)nnc23)cc1`: the Inhibition with Staphylococcus aureus was 5.26%; in the assay on Escherichia coli, -0.8%.
In the case of `O=c1c2sccc2n2c(=O)n(Cc3ccccc3F)nc2n1Cc1cccs1`, the values for the Inhibition in the assay with Staphylococcus aureus and in the assay on Escherichia coli were -3.2% and -12.46%, respectively.
In the case of `Cc1ccc(NC(=O)Cn2nc3ccc(SC(C)C)nn3c2=O)c(Cl)c1`, the Inhibition is -9.9% in the assay with Staphylococcus aureus and 1.89% with Escherichia coli.
For the compound `CC(C)NC(=O)CCn1c(=O)c2cc(Cl)ccc2n2c(=O)n(CC#N)nc12`, the Inhibition is given as 0.39% in the assay on Staphylococcus aureus and -9.95% in the assay on Escherichia coli.
The like results for `Cc1ccc(-c2cc3c4nn(CC(=O)Nc5ccc(Cl)cc5)c(=O)n4ccn3n2)cc1C` were, in that order, -15.51% and -16.09%.
The like results for `Cc1nnc2c(=S)[nH]c3ccccc3n12` were, in that order, 19.6% and 10.5%.
The like results for `COc1ccccc1NC(=O)Cn1nc2c3cc(-c4ccc(C)c(C)c4)nn3ccn2c1=O` were, in that order, 6.99% and 2.41%.
With `C=Cc1ccc(CSc2nnc3c(=O)n(-c4ccc(F)cc4)ccn23)cc1`, the Inhibition in the assay on Staphylococcus aureus is 18.57%; in the assay with Escherichia coli, -2.33%.
Take `O=S(=O)(c1ccc2nncn2c1)N(Cc1ccccc1F)c1ccc(F)c(F)c1`: the Inhibition was -7.25% in the assay on Staphylococcus aureus and -4.39% with Escherichia coli.
The like results for `Cn1c(=O)c2ccc(C(=O)NC3CCCC3)cc2n2c(SCc3c(F)cccc3Cl)nnc12` were, in that order, 12.53% and 0.61%.
The like results for `CSc1cccc(NC(=O)Cn2c(=O)c3nnc(C(C)C)n3c3ccccc32)c1` were, in that order, 14.38% and 4.25%.
The like results for `Cn1c(=O)c2ccc(C(=O)NC3CCCCC3)cc2n2c(=O)n(CC#N)nc12` were, in that order, 10.61% and 1.2%.
For the compound `Cc1ccc(-n2ccn3c(=O)n(Cc4ccccc4F)nc3c2=O)cc1C`, the Inhibition in the assay with Staphylococcus aureus was 8.2%; with Escherichia coli it was -3.66%.
`CCc1ccccc1NC(=O)Cn1nc2n(C)c(=O)c3c(c(-c4ccccc4)cn3C)n2c1=O`: the results for the Inhibition in the assay on Staphylococcus aureus and in the assay with Escherichia coli were 6.44% and -11.71%, respectively.
Turning to `COc1cccc(CN(c2ccc(Cl)cc2)S(=O)(=O)c2ccc3nncn3c2)c1`, the Inhibition in the assay with Staphylococcus aureus was -6.52%; in the assay with Escherichia coli it was -6.27%.
For `CCc1ccc(NC(=O)Cn2c(=O)c3nnc(C(C)C)n3c3ccccc32)cc1`, the Inhibition in the assay with Staphylococcus aureus stood at 6.08%; in the assay with Escherichia coli it was 6.05%.
The like results for `Cc1cc(C)cc(N(Cc2c(F)cccc2Cl)S(=O)(=O)c2cccn3cnnc23)c1` were, in that order, 4.69% and -4.41%.
In the case of `CCOC(=O)c1ccccc1NC(=O)Cn1nc2c(Oc3cccc(C)c3C)nccn2c1=O`, the Inhibition with Staphylococcus aureus was 5.11%; in the assay on Escherichia coli it was -6.35%.
For `O=c1c2sccc2n2c(SCc3cccc(C(F)(F)F)c3)nnc2n1Cc1ccc(F)cc1`, the Inhibition in the assay on Staphylococcus aureus was 9.81%; in the assay on Escherichia coli it was -1.38%.
For `COc1cccc(Oc2nccn3c(=O)n(CC(=O)NCc4cccs4)nc23)c1`, the Inhibition in the assay on Staphylococcus aureus was 7.35%; in the assay on Escherichia coli, -2.75%.
In the case of `CCc1ccccc1Sc1nccn2c(=O)n(CC(=O)NCc3cccs3)nc12`, the Inhibition was 6.5% with Staphylococcus aureus and -12.39% with Escherichia coli.
On to `CN(C)c1nc2ccccc2n2c(=O)n(CC(=O)Nc3ccc4c(c3)OCO4)nc12`, for which the Inhibition with Staphylococcus aureus is recorded as 1.33%; in the assay on Escherichia coli, 1.96%.
For `COc1ccccc1N1CCN(C(=O)Cn2nc3ccc(-c4ccc(C)c(C)c4)nn3c2=O)CC1`, the Inhibition was 13.88% with Staphylococcus aureus and -0.61% in the assay on Escherichia coli.
For `COc1ccc(-c2cc3c4nn(CC(=O)Nc5cc(Cl)ccc5C)c(=O)n4ccn3n2)cc1`, the Inhibition in the assay on Staphylococcus aureus amounted to 5.04%; in the assay on Escherichia coli it was 1.53%.
Consider `Cc1cc(C)cc(N(Cc2ccccc2)S(=O)(=O)c2cccn3cnnc23)c1`, for which the Inhibition was -25.73% with Staphylococcus aureus and -13.66% with Escherichia coli.
Turning to `CCc1nnc2c(SCC(=O)Nc3ccc(C)cc3Cl)nc3ccccc3n12`, the Inhibition was found to be 2.52% in the assay with Staphylococcus aureus and 2.69% in the assay with Escherichia coli.
As to `Cc1cc2nn(CC(=O)Nc3cccc(F)c3)c(=O)n2c(Nc2ccc(F)c(C)c2)n1`, the Inhibition in the assay on Staphylococcus aureus was -1.56%; in the assay with Escherichia coli, -7.72%.
Take `Cc1ccc(C)c(NC(=O)Cn2nc3c(N4CCCC(C)C4)nccn3c2=O)c1` (centres undefined): the Inhibition with Staphylococcus aureus was -2.35%; with Escherichia coli, -6.19%.
Consider `Cc1cccc(NC(=O)Cn2nc3ccc(-c4ccccc4)nn3c2=O)c1`, for which the Inhibition with Staphylococcus aureus is on record as 1.55%; with Escherichia coli, -5.19%.
For `COc1ccc(-c2cc3c4nn(CC(=O)Nc5ccccc5)c(=O)n4ccn3n2)cc1`, the Inhibition in the assay with Staphylococcus aureus stood at 3.97%; in the assay with Escherichia coli it was 7.52%.
As to `CCCCOc1ccc(-c2cc3c4nnc(SCC(=O)Nc5cccc(C#N)c5)n4ccn3n2)cc1`, the Inhibition with Staphylococcus aureus was -7.95%; in the assay with Escherichia coli, -7.05%.
In the case of `Cc1ccc(CSc2nnc3c(=O)n(-c4ccc(Br)cc4)ccn23)cc1`, the Inhibition in the assay on Staphylococcus aureus was 13.68%; with Escherichia coli it was -2.08%.
The like results for `O=C(CSc1nnc2c(=O)n(-c3ccc(Br)cc3)ccn12)Nc1cccc(F)c1` were, in that order, 9.13% and -1.52%.
Turning to `Cc1cc(C)cc(N(Cc2ccc(F)cc2)S(=O)(=O)c2cccn3cnnc23)c1`, the values for the Inhibition in the assay with Staphylococcus aureus and in the assay with Escherichia coli were -4.06% and -5.96%, respectively.
`Cc1nnc2ccc(S(=O)(=O)N(Cc3ccccc3F)c3ccc(F)cc3)cn12`: the figures for the Inhibition in the assay on Staphylococcus aureus and in the assay on Escherichia coli were -2.33% and -7.33%, respectively.
For the compound `Cc1ccc(Cl)cc1NC(=O)CSc1nc2ccccc2n2c(C(C)C)nnc12`, the Inhibition is 0.87% in the assay with Staphylococcus aureus and -1.5% in the assay with Escherichia coli.
The like results for `COc1ccc(NC(=O)Cn2c(=O)c3nnc(C(C)C)n3c3ccccc32)cc1` were, in that order, 4.5% and -6.7%.
With `COc1ccc(-c2cc3c4nnc(SCC(=O)NCc5cccc(OC)c5OC)n4ccn3n2)cc1`, the figures for the Inhibition with Staphylococcus aureus and with Escherichia coli were 4.12% and -5.71%, respectively.
In the case of `CCc1nnc2c(S(=O)(=O)N(Cc3ccc(F)cc3)c3ccc(Cl)cc3)cccn12`, the Inhibition in the assay on Staphylococcus aureus is recorded as 8.89%; with Escherichia coli it was -2.23%.
With `Cc1ccc(NC(=O)Cn2nc3c(Oc4ccccc4)nccn3c2=O)c(Cl)c1`, the results for the Inhibition with Staphylococcus aureus and in the assay on Escherichia coli were 0.38% and -2.7%, respectively.
As for `O=C(CSc1nc2ccccc2n2cnnc12)Nc1cccc(Br)c1`, the Inhibition in the assay on Staphylococcus aureus is -6.77%; in the assay with Escherichia coli, -14.46%.
In the case of `COc1cccc(CN(c2cccc(F)c2)S(=O)(=O)c2ccc3nnc(C)n3c2)c1`, the Inhibition in the assay on Staphylococcus aureus is listed as -5.28%; with Escherichia coli, -2.32%.
For the compound `O=C(CSc1nc2ccccc2n2cnnc12)Nc1ccc2c(c1)OCO2`, the Inhibition with Staphylococcus aureus is listed as 4.59%; in the assay with Escherichia coli, -3.46%.
As to `CN(C(=O)Cn1nc2nc(Nc3ccc(F)cc3)ccn2c1=O)c1ccccc1`, the Inhibition with Staphylococcus aureus is listed as -13.79%; in the assay on Escherichia coli it was -1.66%.
In the case of `COc1cccc(-n2ccn3c(SCC(=O)c4ccc(F)cc4)nnc3c2=O)c1`, the Inhibition in the assay on Staphylococcus aureus was 13.82%; in the assay with Escherichia coli it was -3.39%.
Consider `Cc1ccc(C)c(NC(=O)Cn2nc3ccc(-c4ccccc4)nn3c2=O)c1`, for which the values for the Inhibition in the assay with Staphylococcus aureus and in the assay on Escherichia coli were -0.8% and -9.05%, respectively.
The like results for `Cc1ccc(-c2cc3c4nn(CC(=O)Nc5ccccc5C)c(=O)n4ccn3n2)cc1C` were, in that order, 5.58% and 2.13%.

Values taken from ChEMBL document CHEMBL4513146, “CO-ADD screening of Karazin Kharkiv National University (Ukraine) compounds”.
